LRH-1 inv ag: LRH-1 (NR5A2) inverse agonists, primary screen, cell-based, luminescence, HEK293T, StAR-luciferase reporter; LRH-1 transfected, 24 h; inhibition, % at 3.6 µM; 360,000 tested, 0.13% active; AID 602396, 2012;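 active means inhibition above the mean inhibition of all tested compounds plus 3 SD, cut at about 73% in these data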;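 further: 0% = DMSO wells and 100% = reporter-only cells lacking LRH-1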
NCOA1 inh: SRC1 coactivator transcriptional activity inhibitors, primary screen, cell-based, luminescence | Nuclear receptor coactivator 1 (Homo sapiens), Q15788 | HEK293 GAL4-SRC1 luciferase reporter | inhibition, % at 3.6 µM | 360,000 tested, 0.12% active | AID 588354, 2011;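 active means inhibition above the campaign mean plus 3 SD, with each screening campaign given its own cutoff, cut at about 60% in these data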;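 further: 0% = DMSO treated cells and 100% = gossypol at 36 µM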
SRC2 inh: inhibition of GAL4-SRC2 driven luciferase reporter, primary screen, SRC2 inhibitor project, cell-based, luminescence; Nuclear receptor coactivator 2 (Homo sapiens), Q15596; HEK293 GAL4-SRC2 luciferase reporter; inhibition, % at 9 µM; 370,000 tested, 0.17% active;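 active means inhibition above the mean inhibition of all tested compounds plus 3 SD, set per campaign, cut at about 52% in these data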;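 further: 0% = DMSO treated cells and 100% = cells given Gossypol at 36 µM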
SRC3 inh: SRC3 coactivator transcriptional activity inhibitors, primary screen, cell-based, luminescence. HEK293 GAL4-SRC3 luciferase reporter. inhibition, % at 3.6 µM. 360,000 tested, 0.17% active. AID 588352, 2011;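 active means inhibition above a per-campaign cutoff, the mean of all compounds plus 3 SD, cut at about 60% in these data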;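 further: 0% = DMSO-treated cells and 100% = gossypol-treated cells at 36 µM; higher means less SRC3-driven luciferase light from the GAL4 reporter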
Target sequence (Q9Y6Q9 whole entry, looked up, the tested form may be a part): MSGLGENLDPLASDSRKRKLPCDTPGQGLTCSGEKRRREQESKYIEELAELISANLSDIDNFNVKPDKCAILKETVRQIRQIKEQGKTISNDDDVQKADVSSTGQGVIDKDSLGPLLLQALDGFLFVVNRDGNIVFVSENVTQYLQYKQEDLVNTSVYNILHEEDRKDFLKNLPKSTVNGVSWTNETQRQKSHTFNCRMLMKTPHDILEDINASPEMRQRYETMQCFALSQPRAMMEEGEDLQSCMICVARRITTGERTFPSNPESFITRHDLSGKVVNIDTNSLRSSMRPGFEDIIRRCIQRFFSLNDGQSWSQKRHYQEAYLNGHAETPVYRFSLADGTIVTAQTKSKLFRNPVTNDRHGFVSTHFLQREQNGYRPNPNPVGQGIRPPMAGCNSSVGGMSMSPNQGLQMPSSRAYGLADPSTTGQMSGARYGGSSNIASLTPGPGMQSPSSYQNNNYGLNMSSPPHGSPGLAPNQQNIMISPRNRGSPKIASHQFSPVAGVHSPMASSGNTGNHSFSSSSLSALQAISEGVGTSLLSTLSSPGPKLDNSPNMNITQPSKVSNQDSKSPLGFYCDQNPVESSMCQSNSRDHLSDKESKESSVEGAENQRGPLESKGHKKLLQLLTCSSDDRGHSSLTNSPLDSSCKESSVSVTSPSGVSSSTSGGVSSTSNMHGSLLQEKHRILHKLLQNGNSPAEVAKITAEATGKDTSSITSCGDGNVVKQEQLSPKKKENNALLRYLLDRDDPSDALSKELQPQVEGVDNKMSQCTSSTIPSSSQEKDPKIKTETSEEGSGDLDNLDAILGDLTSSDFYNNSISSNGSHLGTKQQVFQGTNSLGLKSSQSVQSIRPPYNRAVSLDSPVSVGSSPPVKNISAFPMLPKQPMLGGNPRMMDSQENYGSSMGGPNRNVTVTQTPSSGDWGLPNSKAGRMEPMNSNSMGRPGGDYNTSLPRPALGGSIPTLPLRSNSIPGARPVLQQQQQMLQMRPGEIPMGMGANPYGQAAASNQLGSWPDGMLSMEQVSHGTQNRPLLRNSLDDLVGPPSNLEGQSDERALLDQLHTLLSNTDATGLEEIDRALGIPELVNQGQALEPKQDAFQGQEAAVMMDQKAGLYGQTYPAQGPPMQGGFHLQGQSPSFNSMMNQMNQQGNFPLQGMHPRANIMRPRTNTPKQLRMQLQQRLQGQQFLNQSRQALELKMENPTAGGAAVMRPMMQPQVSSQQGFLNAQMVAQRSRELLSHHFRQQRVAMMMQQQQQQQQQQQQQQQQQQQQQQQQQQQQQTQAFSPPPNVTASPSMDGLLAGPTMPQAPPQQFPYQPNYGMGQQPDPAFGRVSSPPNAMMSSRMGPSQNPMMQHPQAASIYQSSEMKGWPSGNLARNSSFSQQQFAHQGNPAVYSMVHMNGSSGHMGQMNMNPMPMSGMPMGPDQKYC
LMP1 NFkB inh: EBV LMP1-driven NF-kappaB luciferase reporter inhibitors, primary screen, cell-based, luminescence, single point; LMP1-induced NF-kappaB luciferase reporter cells; inhibition, % at 12.5 µM; 350,000 tested, 0.69% active; AID 504558, 2011; in the data active means inhibition above about 41%;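 further: 0% = neutral control wells and 100% = reference inhibitor control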
The depositor's hits bear a star; · = no result shown. Rows were chosen to be rich in hits. Some 0.78% of all compounds tested hit in one or more screens of this group.

SMILES	LRH-1 inv ag	NCOA1 inh	SRC2 inh	SRC3 inh	LMP1 NFkB inh
COC(=O)c1cc(-c2ccc(OC)c(OC)c2)c(=O)n2c1CCC2	·	·	-9	·	·
COCCn1c(SCC(=O)N2CCc3ccccc32)nc2c(c1=O)SC(C)C2 (configuration not stated)	6	-24	-9	-7	89*
CCOC(=O)C1(Cc2ccccc2)CCN(Cc2cccc(C#N)c2)CC1	·	·	12	·	·
CC(C)(C)OC(=O)N1Cc2ccccc2C[C@H]1C(=O)NCC(=O)Nc1ccc2c(c1)OCCO2	37	42	54*	60	44*
CN1C(=O)C[C@@](C#N)(C(=O)N2CCCC2)[C@H]1c1ccccc1	·	·	16	·	·
Cc1nc(S(=O)(=O)N(C)c2ccccc2)c(C#N)c(C)c1Cl	14	18	54*	31	19
Cc1ccc(OCc2nnc(SCC(=O)Nc3cccc4ccccc34)n2Cc2ccco2)cc1	·	·	-25	·	·
NC(=S)NN=Cc1nccc2ccccc12	78*	79*	4	79*	82*
CC(C)(C)c1ccc(-c2noc(CCC(N)=O)n2)cc1	76*	51	83*	59	54*
Cc1ccc(-n2c(SCC(=O)C(C)(C)C)nnc2-c2cccc(C)c2)cc1	·	·	14	·	·
COc1ccc(-c2noc(CCC(=O)Nc3cccnc3)n2)cc1	-8	-16	8	-33	·
COC(CNC(=O)C(=O)NCC1OCCN1C(=O)c1ccc(Cl)cc1)OC (configuration not stated)	-32	-9	-28	-13	1
O=C(CN1C(=O)c2ccccc2C1=O)NNC1=NS(=O)(=O)c2ccccc21	11	-7	-33	8	42*
Cc1c(CCC(=O)N[C@@H](CCCNC(N)=O)C(=O)O)c(=O)oc2cc3oc4c(c3cc12)CCCC4	-1	11	68*	-1	8
C=CCN1[C@H](C#N)[C@@H](c2ccc(C#Cc3ccccc3OC)cc2)[C@H]1CO	·	·	32	·	·
CCc1ccc(N2C(=O)C[C@@](C#N)(C(=O)OC)[C@H]2c2ccccc2)cc1	·	·	-10	·	·
Oc1cccc(/C=N/NC(=S)NCCN2CCOCC2)c1O	-19	-66	7	-21	48*
COc1cc(/C=C2\COC/C(=C\c3cc(OC)c(OC)c(OC)c3)C2=O)cc(OC)c1OC	-12	-187	75*	3	91*
O=C(NCc1c(F)cccc1F)C1CCC(CNS(=O)(=O)c2cccc3cccnc23)CC1 (configuration not stated)	·	·	4	·	·
CCN(C(=O)[C@@H]1CC(=O)O[C@@H]1c1ccccc1)c1ccccc1	·	·	-27	·	·
COc1ccc(S(=O)(=O)NCCc2csc(-c3cccnc3)n2)cc1	-13	5	-18	-8	77*
Cc1ccc(C(=O)Nc2cccc(C(F)(F)F)c2)cc1NC(=O)c1ccno1	-35	-1	25	-8	46*
Cc1ccccc1NC(=O)CN1C(=O)S/C(=C\c2cccn2-c2cccc(C(=O)O)c2)C1=O	2	-5	-24	17	74*
O=c1c2cc([N+](=O)[O-])ccc2sn1-c1ccccc1	-25	-15	-1	-26	-1
COc1ccc(C(NC(C)=O)c2cc(Cl)c3cccnc3c2O)cc1 (configuration not stated)	36	20	2	25	42*
O=[N+]([O-])c1ccc(Nc2ccccc2)c2nonc12	3	-1	-16	12	8
Cc1cc(Nc2ccccc2)c2c([N+](=O)[O-])cc(C)c(C)c2n1	2	-4	8	-12	42*
